From PubChem BioAssay come the findings set out here.

Where “and” joins values, the source holds several entries; their conditions need not be identical. Equal entries are not always repeated. For part of these data: Results with a measured potency or affinity are listed apart. Calls of active or inactive are those of the source.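 How the source made its calls, unless noted: active means thallium flux through the channel raised or lowered by more than 3 SD from vehicle-only wells, actives on both sides; inactive means the rest.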

Assay [1] can be described thus: compounds altering viability of human ES cells (AID 493140; call rule not given here;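 further: cells exposed to compounds for four days before counting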). Particulars: human embryonic stem cell survival screen; stronger effect = higher value.
For assay [2], the system named is Neuropilin-2 / VEGF-C interaction (human). In words: small molecules blocking Neuropilin-2/VEGF-C interaction – biochemical, microplate binding format, z-score (AID 743281; call rule not given here). Particulars: microplate NRP2/VEGF-C binding assay; stronger effect = lower value.
The nature of assay [3]: modulation of C. elegans fzo-1 (AID 1259413; call rule not given here;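 further: fzo-1 mutant C. elegans worms in liquid wells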). The following applies: C. elegans fzo-1 modulator screen, mean read-out; stronger effect = higher value.
Assay [4] can be described thus: blockers of polyQ-driven CASP3 activation – cell-based (AID 1583). Particulars: polyglutamine-induced caspase-3 activation, cell assay; stronger effect = higher value;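 tested at 10 µM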.
Assay [5] can be described thus: yeast 75Q aggregation reduction – 75Q-TubU reporter (AID 1593). The following applies: Yeast 75Q polyglutamine aggregation reporter.
Assay [6] in a line: restoration of touch response, mutant HTT neurons – whole organism, C. elegans mechanosensory neurons, N-terminal huntingtin (AID 1599). The following applies: C. elegans polyQ-huntingtin mechanosensory neurons, stronger effect = higher value.
Assay [7] is described as follows: blockers of cytochrome c efflux from mitochondria – biochemical, purified mitochondria (AID 1603).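 Further: mouse liver mitochondria challenged with calcium chloride; signal normalized to the plate average as 100%.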 Particulars: stronger effect = lower value.
Assay [8] in a line: polyglutamine aggregate formation blockers (AID 1604). Particulars: polyglutamine-induced protein aggregation inhibition assay; stronger effect = higher value; tested at 2.5 µM.
Assay [9] is described as follows: glutamate transport activators, MN-1 cells, MN-1 cell line (AID 1612).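 Further: tested at 1 µM final; 0% = mean of DMSO vehicle wells on each plate; positive means more glutamate uptake than control and negative means less.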 The following applies: MN-1 motor neuron cells, stronger effect = higher value.
The nature of assay [10]: 75Q-TubH aggregate inhibition, S. cerevisiae, yeast (AID 1616). The following applies: S. cerevisiae 75Q-TubH polyglutamine aggregation suppression; stronger effect = higher value.
For the next assay, the system named is F380Y/beta2Delta. Briefly: BK channel mutant inhibitors and activators – cell-based, U2OS BacMam, thallium flux, beta subunits, selectivity assay, profiling panel (AID 1259406).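 Further: initial slope of Thallos dye fluorescence rise after thallium is added; log ratio against the mean of 0.3% DMSO vehicle wells on the same plate.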 Particulars: U2OS BacMam BK variants, at 30 µM.
For assay [11], the target named is Calcium-activated potassium channel subunit alpha-1 (Homo sapiens) + Leucine-rich repeat-containing protein 26 (Homo sapiens) (UniProt Q12791+Q2I0M4). Described as above. Particulars: U2OS BacMam BK variants, F380Y/Slo1WT/gamma1, at 30 µM.
Sequence of Calcium-activated potassium channel subunit alpha-1 (Homo sapiens) + Leucine-rich repeat-containing protein 26 (Homo sapiens) (Q2I0M4 whole entry, looked up, one chain of several): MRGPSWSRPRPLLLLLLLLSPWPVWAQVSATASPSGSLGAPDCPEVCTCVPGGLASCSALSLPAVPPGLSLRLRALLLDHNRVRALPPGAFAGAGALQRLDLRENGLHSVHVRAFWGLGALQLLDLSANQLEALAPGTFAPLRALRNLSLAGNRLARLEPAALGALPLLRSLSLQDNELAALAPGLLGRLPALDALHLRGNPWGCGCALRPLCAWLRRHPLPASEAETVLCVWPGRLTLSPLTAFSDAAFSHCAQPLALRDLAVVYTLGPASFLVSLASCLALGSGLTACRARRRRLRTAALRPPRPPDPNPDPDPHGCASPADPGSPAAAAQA
Another assay concerns R275C. The description is as above. The following applies: U2OS BacMam BK variants, at 30 µM.
A further assay deals with R275C/beta1. Described as above. Particulars: U2OS BacMam BK variants, at 30 µM.
The subject of another assay is R275C/beta2Delta. The assay is described as above. The following applies: U2OS BacMam BK variants, at 30 µM.
Assay [12] in a line: galactose survival enhancers in mitochondrial complex I cybrids – cell-based, galactose medium, ATP luminescence, primary screen (AID 1645843;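 active means z-score of at least 1.8 in each of two replicates, scored against plate mean and spread of sample wells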;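 further: positive z means more ATP and so rescue of galactose-driven cybrid death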). Particulars: complex I mutant cybrid cells, 72 h, stronger effect = higher value.
The next assay concerns F380Y/beta1. Briefly: BK channel mutant inhibitors and activators – cell-based, U2OS BacMam, thallium flux, beta subunits, selectivity assay, profiling panel (AID 1259406).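 Further: initial slope of Thallos dye fluorescence rise after thallium is added; log ratio against the mean of 0.3% DMSO vehicle wells on the same plate.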 Particulars: U2OS BacMam BK variants, at 30 µM.
For another assay, the system named is F380Y/beta4. The assay is described as above. Particulars: U2OS BacMam BK variants, at 30 µM.
In a further assay the test system is R275C/beta4. The description is as above. The following applies: U2OS BacMam BK variants, at 30 µM.
Another assay deals with R275C/Slo1WT/beta2. Described as above. The following applies: U2OS BacMam BK variants, at 30 µM.

Turning to `Nc1nc2ccc(OC(F)(F)F)cc2s1`, in [1], the survival is 22.5 (inactive). The z-score in assay [2] is 1.45 (inactive). Further, in assay [3], the mean signal was 260 (inactive).
As to `CNCCCC12CCC(c3ccccc31)c1ccccc12`, in assay [4], the inhibition was -14.8%. The score in assay [5] amounted to 1.5. Also, the rescue above control in [6] is 28.8. Moreover, in assay [7], the cytochrome c release ratio turned out to be 1.86. Besides, the inhibition of aggregation in [8] is 26.4%. In assay [9], the glutamate uptake change was 22.4%. In assay [10], this compound registered an aggregation suppression score of 1.14. In addition, in [1], the survival is 0.833 (inactive). The z-score in [2] is -0.344 (inactive). In addition, the mean signal in [3] was 255 (inactive). The log fold change Tl+ flux in the assay with F380Y/beta2Delta is 0.203 (active); in [11], 0.0351 (inactive); with R275C, 0.0254 (inactive); in the assay on R275C/beta1, 0.285 (active); in the assay on R275C/beta2Delta, 0.217 (active).
Turning to `CCCN1C[C@H](CSC)C[C@@H]2c3cccc4[nH]cc(c34)C[C@H]21`, the inhibition in [4] came out at 21.1%. This compound also returned a score in assay [5] of 1. The rescue above control in assay [6] is -1.5. The cytochrome c release ratio in assay [7] was found to be 1.44. Moreover, in [8], the inhibition of aggregation is 61.1%. Moreover, in assay [9], the glutamate uptake change is -2.13%. The compound further came in with an aggregation suppression score in assay [10] of 1.46. The survival in assay [1] was 12.4 (inactive). For the same compound, the z-score in assay [12] was 0.12 (inactive) and -0.1 (inactive). Further, the log fold change Tl+ flux in the assay with F380Y/beta2Delta was 0.0229 (inactive); in assay [11], -0.0185 (inactive); with R275C it was -0.00135 (inactive); in the assay with R275C/beta1, -0.0389 (inactive); with R275C/beta2Delta, -0.00636 (inactive).
On to `CC1(C)O[C@@H]2C[C@H]3[C@@H]4CCC5=CC(=O)C=C[C@]5(C)[C@@]4(F)[C@@H](O)C[C@]3(C)[C@]2(C(=O)CO)O1`, for which the z-score in [12] was 0.21 (inactive). The log fold change Tl+ flux with F380Y/beta1 was 0.0642 (inactive); with F380Y/beta2Delta, -0.014 (inactive); in the assay on F380Y/beta4, 0.0499 (inactive); in assay [11] it was 0.106 (active); in the assay with R275C, -0.0106 (inactive); in the assay with R275C/beta1 it was 0.0867 (inactive). Besides, the log fold change Tl+ flux in the assay with R275C/beta2Delta was 0.0611 (inactive); with R275C/beta4, -0.0125 (inactive); in the assay with R275C/Slo1WT/beta2, -0.102 (inactive).
In the case of `C[C@]12C=CC(=O)C=C1CC[C@@H]1[C@@H]2[C@@H](O)C[C@@]2(C)[C@H]1CC[C@]2(O)C(=O)CO`, the survival in assay [1] is 15.8 (inactive). Further, in [12], the z-score is -0.29 (inactive) and 0.46 (inactive). For the same compound, the log fold change Tl+ flux in the assay on F380Y/beta1 is 0.00512 (inactive); with F380Y/beta2Delta it was 0.0411 (inactive); with F380Y/beta4 it was 0.023 (inactive); in assay [11], -0.0308 (inactive); in the assay with R275C, 0.0128 (inactive); in the assay on R275C/beta1, 0.0311 (inactive). The log fold change Tl+ flux in the assay on R275C/beta2Delta was 0.0197 (inactive); in the assay on R275C/beta4, -0.0125 (inactive); in the assay on R275C/Slo1WT/beta2, -0.0471 (inactive).
Turning to `CNC(=O)Oc1ccc2c(c1)[C@]1(C)CCN(C)[C@@H]1N2C`, the inhibition in assay [4] came to 8.95%. In assay [5], this compound yielded a score of 1.22. The rescue above control in [6] is 1.05. The cytochrome c release ratio in assay [7] was 1.08. Moreover, the inhibition of aggregation in [8] is 39.4%. Also, the glutamate uptake change in assay [9] is -18.2%. The compound further showed an aggregation suppression score in assay [10] of 1.03. For the same compound, in assay [1], the survival is 7.25 (inactive). Moreover, the z-score in assay [12] was -0.835 (inactive) and -0.865 (inactive).
In the case of `COc1ccccc1N1CCN(CCCNc2cc(=O)n(C)c(=O)n2C)CC1`, the survival in assay [1] was 5.83 (inactive). The z-score in assay [2] is -0.551 (inactive); in assay [12], 0.56 (inactive) and 1 (inactive) and -0.025 (inactive). Further, the mean signal in assay [3] was 262 (inactive). For the same compound, the log fold change Tl+ flux in the assay with F380Y/beta2Delta is -0.00368 (inactive); in assay [11], -0.00786 (inactive); in the assay on R275C, -0.0421 (inactive); in the assay on R275C/beta1, 0.0413 (inactive); in the assay with R275C/beta2Delta, 0.0288 (inactive).
In the case of `COc1ccc2c(c1)c(CC(=O)O)c(C)n2C(=O)c1ccc(Cl)cc1`, in assay [4], the inhibition stood at 24.4%. The score in assay [5] is -1.46. Besides, in assay [6], the rescue above control was -5.76. Moreover, in assay [7], the cytochrome c release ratio came to 0.82. Also, in [8], the inhibition of aggregation is -6.06%. In addition, the glutamate uptake change in assay [9] was 7.33%. In [10], this compound came in with an aggregation suppression score of 0.0101. Besides, the survival in assay [1] was 13.2 (inactive). Also, the z-score in assay [2] was 0.68 (inactive). The mean signal in assay [3] was 244 (inactive). Further, the log fold change Tl+ flux in the assay with F380Y/beta2Delta is 0.11 (active); in [11] it was 0.0683 (inactive); in the assay on R275C, 0.074 (inactive); with R275C/beta1, 0.196 (active); with R275C/beta2Delta, 0.128 (active).
Take `Fc1ccc([C@@H]2CCNC[C@H]2COc2ccc3c(c2)OCO3)cc1`: the z-score is 0.222 (inactive) in assay [2]; -1.38 (inactive) and -0.63 (inactive) and -1.71 (inactive) in [12]. Besides, in assay [3], the mean signal was 159 (inactive).
`NC(N)=NC(=O)c1nc(Cl)c(N)nc1N`: in assay [4], the inhibition is 17.4%. Further, in assay [5], the score came to 0.64. In assay [6], this compound registered a rescue above control of -10.9. The cytochrome c release ratio in assay [7] came out at 1.1. In addition, the inhibition of aggregation in assay [8] came out at 27.6%. Besides, in [9], the glutamate uptake change was -1.52%. In addition, the aggregation suppression score in [10] is 1.02. In addition, the survival in assay [1] is 8.17 (inactive). In addition, the z-score in assay [2] is -0.147 (inactive). For the same compound, in assay [3], the mean signal is 212 (inactive). Moreover, the log fold change Tl+ flux with F380Y/beta2Delta was -0.0347 (inactive); in assay [11], 0.0238 (inactive); in the assay with R275C, -0.0162 (inactive); in the assay on R275C/beta1 it was 0.0417 (inactive); in the assay with R275C/beta2Delta, -0.00743 (inactive).
Consider `CC(=O)O[C@]1(C(C)=O)CC[C@H]2[C@@H]3C=C(C)C4=CC(=O)CC[C@]4(C)[C@H]3CC[C@@]21C`, for which the survival in assay [1] is 3.08 (inactive). In addition, in assay [12], the z-score was 0.025 (inactive). Also, the log fold change Tl+ flux with F380Y/beta1 is 0.018 (inactive); in the assay on F380Y/beta2Delta it was 0.0101 (inactive); in the assay with F380Y/beta4 it was -0.0433 (inactive); in assay [11] it was -0.00133 (inactive); in the assay with R275C, -0.0376 (inactive); in the assay on R275C/beta1 it was 0.00523 (inactive). For the same compound, the log fold change Tl+ flux in the assay on R275C/beta2Delta is -0.00852 (inactive); in the assay on R275C/beta4, -0.0116 (inactive); with R275C/Slo1WT/beta2 it was 0.0254 (inactive).
For the compound `CC(=O)OCC(=O)[C@@]12OC(C)(C)O[C@@H]1C[C@H]1[C@@H]3C[C@H](F)C4=CC(=O)C=C[C@]4(C)[C@@]3(F)[C@@H](O)C[C@@]12C`, the survival in assay [1] is 3.25 (inactive). Also, the z-score in assay [12] is 0.355 (inactive). The log fold change Tl+ flux in the assay with F380Y/beta1 is 0.0412 (inactive); in the assay with F380Y/beta2Delta it was -0.00446 (inactive); with F380Y/beta4 it was 0.048 (inactive); in [11], 0.00932 (inactive); in the assay on R275C, -0.038 (inactive); in the assay with R275C/beta1, -0.00722 (inactive). The log fold change Tl+ flux in the assay on R275C/beta2Delta is -0.0403 (inactive); in the assay on R275C/beta4, 0.0407 (inactive); in the assay on R275C/Slo1WT/beta2 it was 0.0498 (inactive).
